Data: ChEMBL document CHEMBL3988442, “University of Dundee, Small-Polar-MMV Screening Library” (2021)
Among all 48,000 compounds or so, about 13,000 (27%) showed an effect of 50% or more. The list shows a part of the results.

System: Wolbachia pipientis
Assay: Anti-Wolbachia Cell-Based Screen
Assay type: functional
Set-up: scale not given: in the data most compounds retested in dose-response had high values
Conditions: 5 µM

SMILES	Percent Effect
CN1CC2(CCN(C(=O)c3[nH]cnc3-c3ccccc3)C2)OC1=O (stereo not drawn)	-16.32%
Cn1ccc(C(=O)N2CCC(c3cc(CCO)n(C)n3)C2)n1 (stereo not drawn)	79.61%
Cn1cc(C(=O)Nc2ccc(CC(=O)NC3CC3)cc2)nn1	-0.7616%
COc1ccc(OCc2cc(C(=O)N3C[C@@H](C)O[C@@H](C)C3)n[nH]2)c(Cl)c1	-0.1203%
O=C(Cn1ccc2ccccc21)Nc1cc(N2CCOCC2)ncn1	-11.42%
COCc1cn(CC2CCN(Cc3c(C)[nH]c4ccccc34)CC2)nn1	121.8%
Cc1ccc(NC2CCN(C(=O)COC3CCCC3)CC2)nn1	70.65%
Cc1csc(N2CCCN(C(=O)c3cnns3)CC2)n1	3.916%
Cl.NC(=O)COc1ccc(CNCc2ccc(F)c(F)c2)cc1	-10.35%
CCN(C(=O)c1cc(C)nc2ccccc12)C1CC(=O)NC1=O (stereo not drawn)	9.266%
Cc1cccc(CN2CCc3ncnc(Oc4cccnc4)c3CC2)n1	126.9%
CCNC(=O)NCc1ccnc(N(C)C)n1	-21.64%
Cc1cccc2cc(CN3CCC(N4CCCC4)CC3)c(=O)[nH]c12	-6.915%
Cc1nc[nH]c1-c1nccn1-c1cccc(CN2CCCC2)c1	12.04%
CNC(=O)C1(CCCc2ccncc2)CCCN1 (stereo not drawn)	-10.96%
COc1ccc(CNC(C)c2cnc3cc(C)nn3c2C)cc1 (stereo not drawn)	8.81%
CC(C)NC(=O)C(C(C)C)n1cnc2cc(F)c(F)cc21 (stereo not drawn)	-2.583%
CC(C)Cc1cc(NC(=O)c2ccncc2)n(C)n1	97.89%
COc1ccsc1C(=O)N1CCCC(n2nc(C)nc2C)C1 (stereo not drawn)	-12.01%
CC(C)CCN1CCC2(CC1)NCc1ccccc1NC2=O	110.4%
CN(Cc1ccsc1)C(=O)c1cccc(S(=O)(=O)NCC2CCCO2)c1 (stereo not drawn)	104.2%
CC(C)c1nc2cc(NC(=O)Cn3ccc(=O)[nH]c3=O)ccc2o1	-1.465%
CCOCCN1CCN(CCc2nc3ccccc3c(=O)[nH]2)CC1	-16.1%
CN(CC1CCC1)C(=O)Nc1cccnc1-n1cncn1	-2.5%
CCC(=O)Nc1ccc(F)cc1OC	-5.571%
Cl.Cn1nc(C2CCCN(Cc3ccc(F)cc3)C2)c2nccnc21 (stereo not drawn)	103.8%
CCN1Cc2ccccc2CC2(CCN(C(=O)N(C)C)CC2)C1=O	108.4%

SMILES	Percent Effect
CC(C)n1cc2cc(NC(=O)CCS(C)(=O)=O)ccc2n1	-1.641%
CN(C)CCNC(=O)c1ccccc1NC(=O)c1cc(Cl)ccc1Cl	115.7%
CC(C)OC(=O)[C@@H]1CCN(C(=O)c2ccccn2)[C@@H]1c1ccc(F)cc1	116.9%
COC(=O)N1CCC(NC(=O)CC(C)CCc2ccccc2)CC1 (stereo not drawn)	12.69%
Cc1nc2c(c(NC(C)C)n1)CCN(C(=O)c1ccno1)CC2.O=C(O)C(F)(F)F	-9.631%
Cc1ccc(-c2nnc(CN3CCCC(O)(CO)CC3)o2)n1C (stereo not drawn)	-4.067%
Cc1noc(C)c1CNCC1CCCN1c1cccnn1 (stereo not drawn)	5.268%
CN(CCN1CCCCCC1)C(=O)c1cc(CN2CCC(O)CC2)on1	-8.784%
CC(C)(C)C(N)c1nc(-c2nnc[nH]2)no1 (stereo not drawn)	-10.11%
O=C(Cc1ccsc1)N1CCCC(CNS(=O)(=O)Cc2ccccc2)C1 (stereo not drawn)	-10.03%
CS(=O)(=O)N1CCCc2sc(C(=O)NC3CC3)nc21	-1.89%
O=C(Nc1ccc2ncsc2c1)N1CCCN([C@H]2COC[C@@H]2O)CC1	-6.319%
NC(=O)c1ccc(C(=O)N2CCCCC2Cn2cccn2)s1 (stereo not drawn)	92.92%
Cc1cnn(C2CCCN(C(=O)c3cccc4c3OCO4)C2)c1 (stereo not drawn)	104.2%
Cc1[nH]c2ccc(C#N)cc2c1CCNc1ncnc2c1CCNCC2	9.456%
O=C(NCC(O)c1ccc(F)c(F)c1)c1cccnc1OCC(F)(F)F (stereo not drawn)	8.161%
COC(CNC(=O)c1cc(C)on1)c1ccccc1C (stereo not drawn)	2.502%
Cc1nc(-c2nc(C(=O)N3CCOCC3)c3ccccn23)cn1C(C)C	-8.689%
Cc1ccc(CNCc2cccc3cn[nH]c23)c(OC2CCOC2)c1 (stereo not drawn)	1.328%
Cc1cncc(C2CCN(Cc3cccn3C)CC2)n1	121.9%
Cc1ccc(OCCN(C)Cc2nc3c(cnn3C)c(=O)[nH]2)cc1	122.7%
Clc1ccccc1-c1nc(CNCCn2cccn2)cs1	-5.873%
Cc1cccc(-n2cc(C(=O)N3CCCC(n4cccn4)C3)nn2)c1 (stereo not drawn)	4.017%
Nc1cc(-c2cc(C(=O)O)ccc2Cl)c2cc[nH]c2n1	2.257%
CNC(=O)c1cnc2n1CCN(Cc1cccnc1)C2.O=C(O)C(F)(F)F.O=C(O)C(F)(F)F.O=C(O)C(F)(F)F	0.3449%
NC(=O)CN1CCC(C(=O)NCc2nc(-c3ccc(F)cc3)cs2)CC1	0.3881%
